A selection: hits, their analogues and other compounds. The true share with any hit is near 2.1%.
Mito fusion yeast: blocks mitochondrial division or promotes mitochondrial fusion; S. cerevisiae fusion-defective mutant growth rescue, CellTiterGlo 48 h; Potency, µM (series often up to 46.1 µM), most hits filed as activators; hit rate 0.23% among 320,000; also: nearly all actives have a fitted effect of over 45% in size
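Read-out: ATP-based luminescence (CellTiterGlo, 10 min ambient) reporting growth of fusion-defective ts yeast after 48 hours at 37C on glycerol/ethanol YPEG medium in the presence of compound.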
AT treatment: candidate therapy for ataxia-telangiectasia; Potency, µM (titrated, usually from 57.5 µM), hits mostly activators; hit rate 0.19% among 320,000; F2112 A-T fibroblasts, KAP-1 phosphorylation AlphaLISA; neocarzinostatin DNA damage 30 min before lysis; also: nearly all actives have a fitted effect of over 45% in size
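ATM-like activity read as KAP-1 phosphorylation via AlphaLISA donor/acceptor antibody pairs after lysis and 6 hr at 25C. Cells were ATM-null patient fibroblasts (F2112, hTERT), dosed 60 min, then exposed to the DSB inducer NCS for 30 min.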
Abeta rescue: restores growth of yeast expressing A-beta42 peptide | yeast expressing A-beta42, growth rescue, OD600, 48 h; response scale: 0% DMSO, 100% iron-clioquinol control | Potency, µM (doses to about 46.1 µM), actives largely listed as activators | hit rate 0.063% among 410,000 | AID 1347071; also: nearly all actives have a fitted effect of over 55% in size
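Yeast A-beta toxicity model in growth medium with pinned compounds, 48 h at 30 C; growth read as absorbance at 600 nm. Normalized to FeCl3/clioquinol equimolar mix (positive) and DMSO (negative).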
Glioma ERSR ind: ER stress response induction in glioma; U87-MG GRP78 promoter luciferase reporter, 16 h; Potency, µM, usual class: activators; hit rate 0.02% among 420,000; also: series mostly up to about 76 µM; nearly all actives have a fitted effect of over 35% in size
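Stably transfected U87-MG glioma cells carrying a GRP78-based luciferase sensor; 16 h compound incubation. Luminescence end-point read 10 min after Bright-Glo addition at room temperature.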
aSyn yeast inh: inhibitors of alpha-synuclein toxicity in yeast. hit rate 0.14% among 370,000. Yeast expressing alpha-synuclein, growth rescue, BacTiter-Glo, 24 h. Potency, µM (titrated, usually from 46.1 µM), actives largely listed as activators. AID 652106; also: nearly all actives have a fitted effect of over 65% in size
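Galactose-induced alpha-syn yeast (OD600=0.02, raffinose-pregrown) + pinned cpd, 24 hr, 30 deg C; growth by BacTiter-Glo luminescence. Growth restoration scores as activation.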
TDP-43 yeast inh: inhibitors of TDP-43 toxicity in yeast; TDP-43 expressing yeast growth rescue, BacTiter-Glo, 24 h; hit rate 1.8% among 410,000; Potency, µM (highest dose often 46.1 µM), hits mostly activators; AID 652104; also: nearly all actives have a fitted effect of over 50% in size
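Luminescence from BacTiter-Glo reports growth of TDP-43-expressing yeast after 24 hr at 30 deg C with compound. Cells were raffinose-pregrown to mid-log, then seeded in galactose medium at OD600=0.02.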
A number is an active result; n = inactive; u = inconclusive; x = no result given; ! = not confirmed by another sample; [ ] = another dose, or the depositor's remark. Calls follow the shape of the dose curve; as a rule, active = well fitted curve in the direction sought with a large enough effect; inconclusive = small, poorly fitted or top-dose-only effect, or another doubt; inactive = no such curve, though single readings can be large; an effect the other way counts as inactive or inconclusive.

SMILES	Mito fusion yeast	AT treatment	Abeta rescue	Glioma ERSR ind	aSyn yeast inh	TDP-43 yeast inh
CC(=O)c1cccc(NC(=O)C2C3C=CC(C4CC34)C2C(=O)O)c1 (configuration not stated)	n	n	u	n	n	22µM
N#Cc1c(N)nc2c(c1-c1ccc3c(c1)OCO3)CCc1ccccc1-2	u	n	n	n	n	32µM
Cc1cc(C)c(S(=O)(=O)NCc2ccc3c(c2)OCO3)c(C)c1	n	n	n	n	n	18µM
COCC(=O)Nc1cc(C(=O)N[C@H]2CCCCNC2=O)c2c(c1)nc(-c1ccncc1)n2C	x	x	x	n	x	x
CCOc1ccc(C(=O)CCC(=O)N(CC)CC(=O)NCc2cccs2)cc1	n	n	n	n	n	n
O=C1[C@H](Cc2ccccc2)NC/C=C\C[C@H](c2ccc(Cl)cc2)N1Cc1ccc(Cl)cc1	x	x	x	n	x	x
Cc1ccc(C)c(NS(=O)(=O)c2cc(C(=O)N3CCc4ccccc4C3)ccc2Cl)c1	n	n	n	n	16µM	n
CSc1nc(C)cc(C)c1S(=O)(=O)c1ccccc1C	n	n	u	n	n	11µM
Cc1ccc(NC(=O)c2oc3ccc(S(=O)(=O)N4CCCCCC4)cc3c2C)c(C)c1	x	x	n	n	x	n
Cc1[nH]nc(-c2ccc(O)cc2O)c1-c1ccc(Cl)cc1	n	n	n	n	n	20µM
Cc1cc2c([nH]c3ccccc32)c2c1OC(C)(C)C=C2	n	n	n	n	n	28µM
Cc1noc(NS(=O)(=O)c2ccc(N/C=C\C(=O)c3ccncc3)cc2)c1C	n	x	n	n	n	n
CC(C)Oc1ccc(CNC(=O)CCCn2c(=O)c3cccn3c3cccnc32)cc1	x	x	n	n	x	n
Cc1sc2ncnc(SCC(=O)N3c4ccccc4Sc4ccc(Cl)cc43)c2c1C	n	n	n	n	n	n
Clc1ccc(-c2cc3nc(NCc4cccc(Cl)c4)ccn3n2)cc1	x	x	n	n	n	35.5µM
O=C1CN(C(=O)c2ccc(S(=O)(=O)N3CCCCC3)cc2)C(c2ccc(F)cc2)c2cc(Br)ccc2N1 (configuration not stated)	x	x	n	n	x	n
Cc1ccc(NCc2cccn2-c2nnc(N3CCC(C(=O)NCc4ccc(OC(C)C)cc4)CC3)s2)cc1	x	x	n	x	x	n
O=C(c1cccc(F)c1)N1CCN(c2cccc(C(F)(F)F)c2)CC1	n	n	n	n	n	14µM
COc1ccc(C(=O)N2N=C(c3cccs3)CC2c2ccccc2O)cc1 (configuration not stated)	u	n	n	n	17.8µM	n
CCc1nnc(NC(=O)c2ccc(S(=O)(=O)N(CC)Cc3ccccc3)cc2)o1	n	n	u	n	13µM	22µM
Cc1ccc(N2CCN(C(=O)c3c(C)oc4ncnc(N5CCCCC5)c34)CC2)c(C)c1	x	x	n	n	x	u
Cc1ccc(N2CCN(S(=O)(=O)c3cc(C(=O)Nc4cc(Cl)cc(Cl)c4)ccc3F)CC2C)cc1 (configuration not stated)	x	x	n	n	x	n
Nc1c(Cl)c(Cl)nc(C(=O)OCC(=O)N2CCCC2=O)c1Cl	n	n	n	n	n	n
C#CCN(Cc1nc(N2CCOCC2)c2ccc(Cl)cc2n1)Cc1ccco1	x	x	x	n	x	x
S=C(NCCSCc1ccc(Cl)c(Cl)c1)Nc1ccccc1	x	x	n	n	n	11.2µM
SMILES	Mito fusion yeast	AT treatment	Abeta rescue	Glioma ERSR ind	aSyn yeast inh	TDP-43 yeast inh
Cc1cc(NC(=S)NC(=O)C2CC2)ccc1Br	n	n	n	n	n	16µM
Cc1c(C(=O)Nc2nc(-c3ccccn3)cs2)oc2ccccc12	n	n	n	n	n	6.31µM
O=C(CCn1c(=O)c2cccn2c2cccnc21)N1CCN(c2cccc(C(F)(F)F)c2)CC1	x	x	n	n	x	25µM
c1ccc(Oc2cc(-c3ccccc3)nc(-c3ccccc3)n2)cc1	n	n	n	n	n	n
O=C1N(CCCl)c2ccc(Br)cc2C12OCCO2	n	n	n	n	n	10µM
C[C@@H]1C[C@@H](CC(=O)NCC2Cc3cccc(-c4ccncc4)c3O2)NC(=S)N1 (some centres not stated)	x	x	x	n	x	x
O=C(NCC1CCC2(CCN(Cc3cccc(-c4ccco4)c3)CC2)O1)c1ccccc1 (configuration not stated)	x	x	x	n	x	x
CC(=O)c1ccc(NC(=O)c2ccc(CSc3ccccc3)o2)cc1	u	n	n	n	n	16µM
O=C(ON=C1CCN(S(=O)(=O)c2ccccc2)CC1)c1ccccc1	n	n	n	n	n	20µM
COc1ccc(CN2CCOc3ccc(C(O)c4cccnc4)cc3C2)c(OC)c1OC (configuration not stated)	x	x	x	n	x	x
COc1ccc(-c2nc3cc(C)ccc3cc2CN(C(=O)c2csc(C)n2)C2CC2)cc1OC	x	x	x	n	x	x
Cc1ccc(-c2csc(N/N=C/c3ccco3)n2)cc1	n	n	n	n	n	n
Clc1ccc(-c2nnc(-c3ccco3)nc2N2CCCCC2)cc1	11.2µM	n	n	n	n	u
CC(C)C[C@H](NC(=O)OC(C)(C)C)c1nnc(SCC(=O)Nc2ccc(Br)cc2)o1	n	n	n	n	n	0.32µM
Cc1ccc(NC(=O)c2cccs2)cc1NC(=O)c1ccccc1Cl	n	n	n	n	n	n
C=CCNc1nc2cc(-c3ccccc3C)sc2c(=O)n1C	x	x	n	n	n	35.5µM
Cc1nc(N2CCN(S(=O)(=O)c3ccccc3C#N)CC2)c2c(-c3cccs3)csc2n1	n	n	x	n	n	n
O=C(c1ccc2nc(-c3ccccc3)c(-c3ccccc3)nc2c1)N1CCCCC1	n	n	n	n	n	35µM
COCCN1CC(=O)N(c2cccc(C)c2C)C(c2ccc(Cl)cc2)C1=O (configuration not stated)	n	n	n	n	n	n
Cc1cc2c(c(Sc3ccccc3)n1)C(=O)OC2	u	n	n	n	x	3.2µM
O=S(=O)(Nc1ccc(Cl)cn1)c1ccc(Cl)cc1	n	n	n	n	n	11.2µM
CC(=O)c1cccc(NC(=O)CCc2c(C)nc3c(c(C)nn3-c3ccccc3)c2C)c1	x	x	n	n	x	6.31µM
Cc1cc2nc3ccc(=[N+](C)C)cc-3sc2cc1N	n	16µM	n	n	n	n
COc1cc(Nc2ncc3c(n2)CCN(Cc2cc(Br)cs2)C3)cc(OC)c1	x	x	n	x	x	u
Cn1c(N)c(C(=O)COC(=O)C2CCC(C(C)(C)C)CC2)c(=O)n(C)c1=O (configuration not stated)	n	n	n[9.22 µM]	n	n	35µM
CCOCCCNC(=S)N1CCN(c2nc(-c3ccccc3)cs2)CC1	n	n	u	n	n	20µM
CCc1nc(N2CCN(C(=O)CCCl)CC2)c2c3c(sc2n1)CCCC3	x	x	n	n	n	20µM
CC(C)CNC(=O)c1cn(C2CCN(Cc3nc4ccccc4s3)CC2)nn1	x	x	x	n	x	x
CC1C/C(=C/c2cccn2C)C(=O)/C(=C/c2cccn2C)C1 (configuration not stated)	u	n	n	n	n	13µM
COc1ccc2oc(=O)c(-c3csc(Nc4cccc(O)c4)n3)cc2c1	16µM	n	n	n	n	n
